A short description of experiment [1]: qHTS assay to identify small molecule agonists of the vitamin D receptor (VDR) signaling pathway - cell viability counter screen (AID 743224). Note: nearly all actives have a fitted effect of over 50% in size. Note: potency is the fitted concentration of half-maximal effect. In outline: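 Compounds were pin-transferred onto VDR-bla cells plated 4 h earlier; following 16 h incubation at 37C, cell viability was quantified by CellTiter-Glo luminescence after 30 min at room temperature.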
(In general: qHTS replaces the single test concentration by a dilution series.)

The nature of experiment [2]: qHTS assay to identify small molecule antagonists of the vitamin D receptor (VDR) signaling pathway - cell viability counter screen (AID 743225). Note: nearly all actives have a fitted effect of over 50% in size. Note: potency is the fitted concentration of half-maximal effect. In a few lines: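 VDR-bla HEK 293T cells, 4 h pre-incubation at 37C, then compound plus 1-alpha,25-dihydroxyvitamin D3 (3 nM final) for 16 h. After the beta-lactamase FRET read, CellTiter-Glo was added to the same wells; luminescence after 30 min at room temperature.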

Experiment [3] in a line: qHTS assay to identify small molecule agonists of the NFkB signaling pathway (AID 1159509; active = well fitted curve in the direction sought with a large enough effect in the signal ratio in the repeat runs, not every such curve was filed as active; the % refers to the signal ratio). In outline: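 Agonist activity was read as beta-lactamase-driven FRET change (460 and 530 nm emission, 405 nm excitation) following 1.5 hr substrate loading at room temperature. Beforehand, ME-180 NFkB-bla reporter cells were treated with compounds for 5 hr at 37 C.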
Experiment [4] is described as follows: qHTS assay to identify small molecule agonists of the NFkB signaling pathway - cell viability counter screen (AID 1159515; calls by dose curve; note: nearly all actives have a fitted effect of over 55% in size; note: potency is the fitted concentration of half-maximal effect). In a few lines: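 Parallel cytotoxicity counter screen in ME-180 cells carrying an NFkB-response-element beta-lactamase reporter, 2,000 cells/well. Compound exposure lasted 5 hr at 37 C, 5% CO2. Cell viability was quantified by CellTiter-Glo luminescence.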

Experiment [5] in a line: qHTS assay to identify small molecule agonists of the endoplasmic reticulum stress response signaling pathway - cell viability counter screen (AID 1159517; calls by dose curve; note: nearly all actives have a fitted effect of over 50% in size; note: potency is the fitted concentration of half-maximal effect). In a few lines:
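ESRE-bla HeLa cells (1,500/well) were plated overnight at 37 C and exposed to compounds for 5 hr. After the 2 hr beta-lactamase substrate read, CellTiter-Glo went into the same wells, and luminescence was read after 30 min at room temperature.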

Experiment [6] in a line: qHTS assay to identify small molecule antagonists of the retinoid-related orphan receptor gamma (ROR-gamma) signaling pathway - cell viability counter screen (AID 1159520). Note: nearly all actives have a fitted effect of over 50% in size. Note: potency is the fitted concentration of half-maximal effect. In outline: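 Cytotoxicity was read from cellular ATP (CellTiter-Glo luminescence) after 16 hr at 37 C with 1 uM doxycycline induction. The inducer was added 2 hr after compound transfer to Tet-on ROR gamma CHO cells.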

Experiment [7] addresses Nuclear receptor ROR-gamma (Homo sapiens) (UniProt P51449). Nature of the experiment: qHTS assay to identify small molecule antagonists of the retinoid-related orphan receptor gamma (ROR-gamma) signaling pathway (AID 1159521; note: nearly all actives have a fitted effect of over 50% in size; note: potency is the fitted concentration of half-maximal effect). In a few lines: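 Tet-on RORγ CHO cells carrying a ROR response element–luciferase reporter were pretreated with compounds for 2 h, then induced with 1 uM (final) doxycycline hyclate for 16 h at 37 C. Antagonism was read as decreased ONE-Glo luminescence.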

The nature of experiment [8]: qHTS assay to identify small molecule agonists of the AP-1 signaling pathway - cell viability counter screen (AID 1159525; calls by dose curve; note: nearly all actives have a fitted effect of over 55% in size). In outline: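 Intracellular ATP by Cell Titer Glo luminescence (30 min, RT) in the same ME-180 AP-1-bla wells after the 5 h compound exposure at 37 °C. Normalised to tetra n-octyl ammonium bromide and DMSO controls.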
Experiment [9] in a line: qHTS assay to identify small molecule agonists of the RXR signaling pathway - cell viability counter screen (AID 1159529). Note: nearly all actives have a fitted effect of over 50% in size. Note: potency is the fitted concentration of half-maximal effect. In a few lines: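 RXR-alpha-UAS-bla HEK 293T cells in medium with 2% charcoal-stripped FBS were preincubated 5 hr, then exposed to compounds for 16 hr at 37 C. Viability was read as CellTiter-Glo luminescence after 30 min at room temperature.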
Experiment [10] can be described thus: qHTS assay to identify small molecule antagonists of the retinoid acid receptor (RAR) signaling pathway - cell viability counter screen (AID 1159551). Note: nearly all actives have a fitted effect of over 35% in size. In outline:
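ATP-based viability, C3RL4 cells, 6 h at 37 C with 1 uM final retinol co-added after compound; luminescence read 30 min post CellTiter-Glo, RT.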

The nature of experiment [11]: qHTS assay to identify small molecule antagonists of the retinoic acid receptor (RAR) signaling pathway (AID 1159552; note: nearly all actives have a fitted effect of over 50% in size; note: potency is the fitted concentration of half-maximal effect). In outline: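 RARE-luc C3RL4 cells; cpds + 1 uM (final) retinol, 6 hr, 37 C/5% CO2; luciferase reagent, 30 min RT, luminescence readout. Inhibitors of retinol-driven signal scored.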
A short description of experiment [12]: qHTS assay to identify small molecule agonists of the retinoic acid receptor (RAR) signaling pathway (AID 1159553). Conditions: C3RL4 RARE luciferase reporter, agonist, 6 h; activation: at 73.3 µM (top of the series) unless noted. In outline:
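Quantitative high-throughput format: the Tox21 10K library was tested on C3RL4 RARE-luciferase cells for 6 hr at 37 C and 5% CO2, with luminescence measured after a 30 min room-temperature reagent step.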

A short description of experiment [13]: qHTS assay to identify small molecule agonists of the AP-1 signaling pathway (AID 1159526; calls by dose curve).
Experiment [14] in a line: qHTS assay to identify small molecule agonists of the endoplasmic reticulum stress response signaling pathway (AID 1159516; active = well fitted activation curve with a large enough effect in the signal ratio in the repeat runs, not every such curve was filed as active; the % refers to the signal ratio). In outline:
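Using a HeLa line with an ESRE-driven beta-lactamase gene, agonist activity was measured by FRET substrate fluorescence (460 and 530 nm emission) after cells were treated with compounds for 5 hr at 37 C and 5% CO2.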

Experiment [15] has as its target Retinoic acid receptor RXR-alpha (Homo sapiens) (UniProt P19793). Nature of the experiment: qHTS assay to identify small molecule agonists of the RXR signaling pathway (AID 1159527; calls by dose curve; note: nearly all actives have a fitted effect of over 35% in size). In a few lines:
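GeneBLAzer RXR-alpha-UAS-bla HEK 293T cells in medium with 2% charcoal-stripped FBS, pre-incubated 5 hr at 37 C, then exposed to compounds 16 hr. Beta-lactamase reporter read by FRET substrate, 2 hr room temperature, 460/530 nm emission.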

Where “and” joins values, the source holds several entries; their conditions need not be identical. Equal values may be shown once. Inconclusive results are not listed. A structure can be active in one record and inactive in another. Calls of active or inactive are those of the source. Unless noted, calls come from the whole dose curve; as a rule, active = well fitted curve in the direction sought with a large enough effect in the repeat runs; inconclusive = weak or mixed curves; inactive = no such curve, though single readings can be large; an effect the other way counts as inactive or inconclusive.

Sequence of Retinoic acid receptor RXR-alpha (Homo sapiens) (P19793 whole entry, looked up): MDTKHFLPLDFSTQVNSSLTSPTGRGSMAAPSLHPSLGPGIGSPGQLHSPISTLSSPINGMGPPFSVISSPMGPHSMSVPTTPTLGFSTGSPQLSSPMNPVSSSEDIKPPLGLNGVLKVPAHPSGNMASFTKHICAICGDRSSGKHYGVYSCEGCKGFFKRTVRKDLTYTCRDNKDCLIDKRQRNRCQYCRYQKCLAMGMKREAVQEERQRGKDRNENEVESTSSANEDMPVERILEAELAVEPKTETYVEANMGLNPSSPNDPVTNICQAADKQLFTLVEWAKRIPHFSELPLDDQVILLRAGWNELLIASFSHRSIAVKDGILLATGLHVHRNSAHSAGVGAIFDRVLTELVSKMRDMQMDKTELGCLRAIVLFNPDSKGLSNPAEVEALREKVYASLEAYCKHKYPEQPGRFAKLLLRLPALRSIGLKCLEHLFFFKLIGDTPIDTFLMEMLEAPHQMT

Regarding `c1cc(OCC2CO2)ccc1Cc1ccc(OCC2CO2)cc1` (configuration not stated), the Potency result in [1], in experiment [2], in [4], in experiment [5], in [6] and in experiment [7] was “inactive” each time. Further, the Potency result in experiment [8], in [9], in experiment [10], in experiment [11] and in experiment [12] was “inactive” throughout. In addition, in experiment [3], the call was inactive.
`O=C(Nc1ccc(Br)cc1)c1cc(Br)cc(Br)c1O`: the Potency is 1.73 µM (active) and 2.19 µM (active) and 8.41 µM (active) in experiment [1]; 1.95 µM (active) in [2]; 13.8 µM (active) and 49 µM (active) in experiment [4]; 8.68 µM (active) and 1.95 µM (active) and 5.35 µM (active) in experiment [5]; 27.2 µM (active) and 17.2 µM (active) in [6]; 13.6 µM (active) and 10.9 µM (active) in experiment [7]. Further, the Potency in experiment [9] was 24.5 µM (active). Further, the result in experiment [3] and in experiment [13] was inactive. The Potency result in experiment [8], in [10], in experiment [11] and in experiment [12] was “inactive” throughout.
For `CC(C)(C)c1ccccc1O`, the Potency result in experiment [1], in experiment [2], in experiment [4], in experiment [5], in experiment [6] and in experiment [7] was “inactive” throughout. The Potency result in [8], in experiment [15] and in experiment [9] was “inactive” each time. Besides, the result in experiment [3] and in experiment [14] was inactive.
Turning to `ClC1C(Cl)C(Cl)C(Cl)C(Cl)C1Cl` (configuration not stated), the Potency entry in experiment [1], in experiment [2], in [5], in experiment [6], in experiment [8] and in experiment [15] was “inactive” each time. The Potency result in [10], in [11] and in [12] was “inactive” in each case. Also, the result in experiment [3], in [14] and in experiment [13] was inactive. Besides, the Potency in experiment [4] is 55.4 µM (active) and inactive; in experiment [9], “inactive and 43.6 µM (active)”.
Take `CCCCC(CC)COC(=O)Cl` (configuration not stated): the Potency result in experiment [1], in experiment [2], in [4], in [5], in experiment [6] and in experiment [8] was “inactive” in each case. Further, the Potency result in experiment [15], in [9], in [10], in experiment [11] and in experiment [12] was “inactive” each time. For the same molecule, the outcome in experiment [3], in experiment [14] and in [13] was inactive.
For the molecule `C=CC(=O)OCCO`, the Potency result in experiment [1], in [2], in [5], in experiment [6], in [7] and in experiment [8] was “inactive” throughout. The Potency entry in experiment [15], in [9] and in [10] was “inactive” in each case. Besides, the result in experiment [3], in [14] and in experiment [13] was inactive.
For the molecule `C#CCOS(=O)OC1CCCCC1Oc1ccc(C(C)(C)C)cc1` (configuration not stated), the Potency in experiment [1] is 6.92 µM (active); in experiment [2], 38.9 µM (active); in [6], 30.7 µM (active) and 54.5 µM (active); in [7] it was 1.94 µM (active) and 3.86 µM (active); in [9] it was 27.6 µM (active) and 43.6 µM (active); in [11] it was 13.7 µM (active) and 15.4 µM (active). Moreover, the result in experiment [3] and in experiment [14] was inactive. The Potency entry in experiment [4], in [5], in experiment [8] and in experiment [12] was “inactive” in each case.
In the case of `c1ccc(P(c2ccccc2)c2ccccc2)cc1`, the Potency entry in [1], in experiment [2], in experiment [4], in experiment [5], in experiment [6] and in experiment [7] was “inactive” throughout. Besides, the Potency result in experiment [8], in [15] and in [9] was “inactive” in each case. Moreover, the result in experiment [3] and in [13] was inactive.
Regarding `COP(=S)(OC)Oc1cc(Cl)c(Cl)cc1Cl`, the Potency result in experiment [1], in [2], in experiment [4], in experiment [5], in [6] and in experiment [8] was “inactive” throughout. The Potency result in [15], in experiment [9], in experiment [10], in experiment [11] and in [12] was “inactive” throughout. Also, the call in experiment [3] and in [14] was inactive.
For the molecule `O=P(Oc1ccccc1)(Oc1ccccc1)Oc1ccccc1`, the Potency entry in [1], in experiment [2], in experiment [4], in [5], in experiment [6] and in experiment [8] was “inactive” in each case. Further, the Potency entry in experiment [10] was “inactive”. Also, the outcome in [3], in [14] and in [13] was inactive.

For the origin of these results see PubChem BioAssay (Tox21).
